{"source": "PubChem BioAssay AID463195", "about": "(Sanford-Burnham Center for Chemical Genomics, 2010)", "note": "The whole screen tested about 330,000 compounds, of which about 4,600 (1.4%) were called active.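 How the source made its calls: active means inhibition of 40% or more at the single tested concentration; inactive means the rest.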 The list comes from a sample in which actives are over-represented; it also holds similar structures and randomly drawn compounds."}
{"assay": "wild-type TIM10 yeast growth inhibition – luminescence, uHTS, counter-screen for tim10-1 yeast inhibitor project, primary screen (AID 463195);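 further: wild-type TIM10 isogenic control strain grown at permissive 25 °C; 0% = DMSO yeast wells and 100% = minimal medium wells without yeast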", "details": "S. cerevisiae TIM10 strain growth, BacTiter-Glo luminescence, 24 h; at 10 µM; active compounds read high"}
{"compound": "CN(c1ccc(O)cc1)c1nc(-c2cccnc2)cs1", "inhibition": "-2.92% (inactive)"}
{"compound": "CC(C)N(Cc1ccccc1)C(=S)Nc1ccc(OC(F)F)cc1", "inhibition": "44% (active)"}
{"compound": "O=C(COC(=O)Cc1ccc([N+](=O)[O-])cc1)NC1CCCCCC1", "inhibition": "11.9% (inactive)"}
{"compound": "CCN1C(=NCC(C)C)N[C@@H](CCc2ccccc2)[C@H](C(=O)NCC(C)C)[C@H]1C", "inhibition": "-3.76% (inactive)"}
{"compound": "COc1cc(/C=N/NC(=O)CCc2n[nH]c(=O)[nH]c2=O)ccc1O", "inhibition": "5.01% (inactive)"}
{"compound": "CCN(CC)c1ccc(/C=N/NC(=O)c2cnccn2)c(O)c1", "inhibition": "44.5% (active)"}
{"compound": "COc1ccccc1C1=Nc2cccc3cccc(c23)N1", "inhibition": "8.32% (inactive)"}
{"compound": "COc1cccc(-n2c(=S)sc3c(=O)n(-c4ccccc4C)c(SCC(=O)O)nc32)c1", "inhibition": "8.02% (inactive)"}
{"compound": "CC(=O)c1ccc(NC(=S)N(Cc2ccccc2)C(C)C2CC2)cc1", "note": "(centres undefined)", "inhibition": "12.5% (inactive)"}
{"compound": "CCN(CC)C(=O)[C@H]1C[C@H](CC(=O)NCC23CC4CC(CC(C4)C2)C3)C(=O)N2CCc3c([nH]c4cc(CCC(=O)N(C)C)ccc34)[C@]12C", "inhibition": "6.94% (inactive)"}
{"compound": "COc1ccc(-c2cc(C3CCN(c4ncccc4[N+](=O)[O-])CC3)[nH]n2)cc1", "inhibition": "33% (inactive)"}
{"compound": "c1ccc2c(c1)CSc1sccc1C2=C1CCNCC1", "inhibition": "1.38% (inactive)"}
{"compound": "CC1CCN(C(=S)c2cccc([N+](=O)[O-])c2)CC1", "inhibition": "1.4% (inactive)"}
{"compound": "CC(=O)NCc1ccc(S(=O)(=O)NC2CCN(Cc3ccccc3)CC2)cc1", "inhibition": "0.58% (inactive)"}
{"compound": "COc1ccc(Nc2ccc([N+](=O)[O-])cn2)cn1", "inhibition": "1.7% (inactive)"}
{"compound": "COc1ccc(Nc2cc(C)nc(-n3nc(C)cc3C)n2)cc1", "inhibition": "42.6% (active)"}
{"compound": "C=C(C)COc1ccc(-c2n[nH]c(C)c2-c2ccccc2)c(O)c1", "inhibition": "45.6% (active)"}
{"compound": "N#C/C(=C\\c1ccc(O)c(O)c1)C(=O)NCc1ccccc1", "inhibition": "-1.33% (inactive)"}
{"compound": "CCOC(=O)C1=C(C)NC(=O)N(C(C)=O)C1c1ccc(Cl)cc1", "note": "(centres undefined)", "inhibition": "29.2% (inactive)"}
{"compound": "COc1ccc(N2C(=O)NC(NS(=O)(=O)c3ccc(Cl)cc3)(C(F)(F)F)C2=O)cc1", "note": "(centres undefined)", "inhibition": "5.54% (inactive)"}
{"compound": "COc1ccc(NC(=O)c2ccc(C#CC(C)(C)O)cc2)cc1", "inhibition": "12% (inactive)"}
{"compound": "COC1=C(N2CCOCC2)C(=O)c2ccccc2C1=O", "inhibition": "-3.21% (inactive)"}
{"compound": "COc1ccc(S(=O)(=O)N2CCN(C(C)C(=O)Nc3ccc(C(C)C)cc3)CC2)cc1", "note": "(centres undefined)", "inhibition": "44.9% (active)"}
{"compound": "Cc1cc(C)c2c(-c3ccc(F)cc3)c(C#N)c(=O)n(C)c2n1", "inhibition": "11.3% (inactive)"}
{"compound": "Cc1nc(-c2ccc(Cl)cc2)sc1C1(C)CC(c2ccc(Br)cc2)=NO1", "note": "(centres undefined)", "inhibition": "7.58% (inactive)"}
{"compound": "CC1CCCN(CCOCCOc2ccccc2-c2ccccc2)C1", "note": "(centres undefined)", "inhibition": "-0.424% (inactive)"}
{"compound": "COCCn1c(=O)[nH]c(=O)c2cc(C(=O)c3cc(OC)ccc3O)cnc21", "inhibition": "-1.14% (inactive)"}
{"compound": "COc1cccc(NC(=O)CN(C)C(=O)/C=C/c2cn(-c3ccccc3)nc2-c2cccs2)c1", "inhibition": "-5.41% (inactive)"}
{"compound": "COC(=O)CNC(=O)c1cc(-c2ccncc2)nc2ccccc12", "inhibition": "-9.97% (inactive)"}
{"compound": "CN1CCC2(CC1)NC(=O)NC2=O", "inhibition": "-10.9% (inactive)"}
{"compound": "Cc1cccc(NC(=O)CN2CCN(CC(=O)NCC3(N4CCCCC4)CCCCC3)CC2)c1C", "inhibition": "-26% (inactive)"}
{"compound": "CN(Cc1nc(-c2cnccn2)no1)Cc1n[nH]c2c1CCCCC2", "inhibition": "4.12% (inactive)"}
{"compound": "Cc1cccc(C2=N/C(=C/c3cccs3)C(=O)O2)c1", "inhibition": "41.4% (active)"}
{"compound": "COc1ccc(Oc2cn[nH]c2-c2ccc(OC)cc2O)cc1", "inhibition": "45.7% (active)"}
{"compound": "Cc1ccc(C(=O)Nc2ccc(NC(=O)c3cccs3)cc2)c(C)c1", "inhibition": "-11.8% (inactive)"}
{"compound": "Cc1ccc(Cl)cc1NC(=O)C1CCCN(c2cnccn2)C1", "note": "(centres undefined)", "inhibition": "5.02% (inactive)"}
{"compound": "COc1cc(C(=O)NN(CCC#N)C2=NS(=O)(=O)c3ccccc32)cc(OC)c1OC", "inhibition": "8.55% (inactive)"}
{"compound": "N/C(=N\\OC(=O)CCc1ccccc1)c1ccc(Cl)cc1", "inhibition": "57.5% (active)"}
{"compound": "O=c1c2c(-c3ccccc3)ccnc2[nH]n1-c1ccccc1", "inhibition": "-17.3% (inactive)"}
{"compound": "CCC(C)(C)NC(=O)CN(C(=O)CCC(=O)Nc1cc(C)ccn1)c1ccc2c(c1)OCCO2", "inhibition": "17.4% (inactive)"}
{"compound": "CCc1cccc(CC)c1NC(=S)NCc1ccc2[nH]c(C)cc2c1", "inhibition": "54% (active)"}
{"compound": "CC1=NN(C(N)=S)C(=O)C1N=Nc1cc(Cl)ccc1Cl", "note": "(centres undefined)", "inhibition": "28.1% (inactive)"}
{"compound": "Oc1ccc2ccc3cccc[n+]3c2c1", "inhibition": "-22.6% (inactive)"}
{"compound": "Cc1cc(/C=C(/C#N)C(=O)Nc2ccc(Cl)cc2)c(C)n1-c1cccnc1", "inhibition": "-8.09% (inactive)"}
{"compound": "NS(=O)(=O)c1ccc(N=Nc2c(O)[nH]c3ccc(Br)cc23)cc1", "inhibition": "-10.2% (inactive)"}
{"compound": "CS(=O)(=O)c1sc2nc(-c3ccccc3)cc(-c3ccccc3)c2c1N", "inhibition": "46.7% (active)"}
{"compound": "Cc1ccc(-c2ccc(/C=C(\\C#N)C(N)=S)o2)c([N+](=O)[O-])c1", "inhibition": "51.5% (active)"}
{"compound": "Cc1ccc(C)c(OCCC(=O)OCC(=O)N2CCN(c3ccccc3)CC2)c1", "inhibition": "5.69% (inactive)"}
{"compound": "CC1CC(C)(C)NC(=S)N1CCC(=O)N1CCN(Cc2ccccc2)CC1", "note": "(centres undefined)", "inhibition": "-2.23% (inactive)"}
{"compound": "O=C(Nc1ccccc1)/C(=C\\c1ccco1)NC(=O)c1ccco1", "inhibition": "-2.56% (inactive)"}
{"compound": "Cc1cccc(-n2c(SCC(N)=O)nc3c(c2=O)C2(CCCCC2)Cc2ccccc2-3)c1", "inhibition": "12.4% (inactive)"}
{"compound": "CNC(=S)N/N=C/c1cn(Cc2ccc(C)cc2)c2ccccc12", "inhibition": "51.4% (active)"}
{"compound": "O=C(CCCN1CCc2[nH]c3ccc(F)cc3c2C1)c1ccc(F)cc1", "inhibition": "14.8% (inactive)"}
{"compound": "CSC1=N/C(=C\\C=C\\c2cccs2)C(=O)S1", "inhibition": "46.2% (active)"}
{"compound": "O=C(CN1CCC(O)(c2ccccc2)CC1)Nc1ccc2c(c1)OCCO2", "inhibition": "-4.11% (inactive)"}
{"compound": "Cn1c(Nc2ccccc2)cc(=O)n(C)c1=O", "inhibition": "0.045% (inactive)"}
{"compound": "O=C(CN1CCN(c2nc(-c3ccccc3)cs2)CC1)NCc1ccc2c(c1)OCO2", "inhibition": "18.3% (inactive)"}
{"compound": "CC1(c2ccccc2)NC(=O)N(CC(=O)N2CC(=O)Nc3ccccc32)C1=O", "note": "(centres undefined)", "inhibition": "-7.18% (inactive)"}
{"compound": "O=C(Nc1ccc(Cl)cc1)OCc1cc(-c2ccccc2)on1", "inhibition": "6.71% (inactive)"}
{"compound": "Cc1cccc(C)c1NC(=O)Nc1ccccc1-n1ccnc1", "inhibition": "3.36% (inactive)"}
{"compound": "O=C(O)CCCC(=O)Nc1ccccc1-n1ccnc1", "inhibition": "95.9% (active)"}
{"compound": "Cc1ccc(/C(N)=N/OC(=O)COc2ccc(Cl)c(C)c2)cc1", "inhibition": "30.7% (inactive)"}
{"compound": "COc1cccc(N(C(=O)c2ccn[nH]2)C2(C(=O)Nc3c(C)cccc3C)CCCCC2)c1", "inhibition": "17.6% (inactive)"}
{"compound": "COC(=O)c1cccc(N2C(=O)C3C4C=CC(CC4)C3C2=O)c1", "note": "(centres undefined)", "inhibition": "-2.62% (inactive)"}
{"compound": "c1ccc(-c2cn3c(n2)CCc2ccc4cccnc4c2-3)cc1", "inhibition": "43.3% (active)"}
{"compound": "CC(C)CC(COCc1ccc(Cl)cc1)N1CCN(C(=O)c2ccc(C(F)(F)F)cc2)CCC1=O", "note": "(centres undefined)", "inhibition": "17.7% (inactive)"}
{"compound": "O=C(NCc1ccccc1)C1CCCN(c2nc3ccsc3c(=O)s2)C1", "note": "(centres undefined)", "inhibition": "-2.48% (inactive)"}
{"compound": "CCN(CC)S(=O)(=O)c1ccc(-c2cn3ccc(C)cc3n2)cc1", "inhibition": "11.7% (inactive)"}
{"compound": "CCOC(=O)c1ccc(N2C(=O)CC(N3CCC(C(=O)OCC)CC3)C2=O)cc1", "note": "(centres undefined)", "inhibition": "41.3% (active)"}
{"compound": "O=C1Nc2ccc([N+](=O)[O-])cc2C1=Nc1cccc(CO)c1", "inhibition": "8.6% (inactive)"}
{"compound": "COc1cccc(NC(=O)CSc2nccn(-c3ccc4c(c3)OCCO4)c2=O)c1", "inhibition": "44.8% (active)"}
{"compound": "CCC1=NN(C(=O)Cc2ccc([N+](=O)[O-])cc2)C(O)(c2ccc(Br)cc2)C1", "note": "(centres undefined)", "inhibition": "27% (inactive)"}
{"compound": "CSc1ccc(S(=O)(=O)NC2CCCCC2)cc1", "inhibition": "5.32% (inactive)"}
{"compound": "Cc1cc2cc(CNC(=O)c3cccs3)ccc2[nH]1", "inhibition": "-0.032% (inactive)"}
{"compound": "O=C(COC(=O)c1ccc(Cl)nc1)NCc1cccs1", "inhibition": "7.82% (inactive)"}
{"compound": "O=C(N/N=C/c1ccc(O)c(O)c1)C1c2ccccc2Oc2ccccc21", "inhibition": "-9.32% (inactive)"}
{"compound": "Cc1cc(OC(=O)c2c(Cl)cccc2Cl)nc(C)n1", "inhibition": "-1.42% (inactive)"}
{"compound": "CCN(CC)CCNC(=O)c1sc2ncn(CC(=O)Nc3ccc(C)c(Cl)c3)c(=O)c2c1C", "inhibition": "-10.3% (inactive)"}
{"compound": "Cc1onc(NC(=O)c2ccc([N+](=O)[O-])o2)c1Br", "inhibition": "46.6% (active)"}
{"compound": "O=C1Nc2c(Br)cc(Br)cc2C1(O)N1CCOCC1", "note": "(centres undefined)", "inhibition": "12.1% (inactive)"}
{"compound": "CC(=O)Nc1ccc(/C=C/C(=O)c2ccccc2)cc1", "inhibition": "26.1% (inactive)"}
{"compound": "CC(C)(C)C1CCC(=NNC(=O)c2cc(-c3ccccc3)n[nH]2)CC1", "note": "(centres undefined)", "inhibition": "-10.2% (inactive)"}
{"compound": "O=C(NCc1ccc(F)cc1)C1CCN(C(=O)Nc2ccc(F)cc2)CC1", "inhibition": "-14% (inactive)"}
{"compound": "CCCCc1cc2c(s1)CCCC/C2=N/O", "inhibition": "22.6% (inactive)"}
{"compound": "c1ccc(-c2ccnc3nc(-n4cccc4)nn23)cc1", "inhibition": "14.7% (inactive)"}
{"compound": "CCOC(=O)N1CCC(N2Cc3cccc(C(=O)Nc4c(C)cccc4CC)c3C2=O)CC1", "inhibition": "15.7% (inactive)"}
{"compound": "Cn1cc(CCC(=O)NC2CC2)c2ccccc21", "inhibition": "4.31% (inactive)"}
{"compound": "Cc1ccc(S(=O)(=O)n2nc(OC(=O)C(C)(C)C)cc2N)cc1", "inhibition": "17.1% (inactive)"}
{"compound": "O=C(CC(O)(C(F)(F)F)C(F)(F)F)Nc1ccc(Cl)c(Cl)c1", "inhibition": "88.8% (active)"}
{"compound": "Cc1ccc(S(=O)(=O)N2CCOCC2)cc1C(=O)NC(=S)N(Cc1ccccc1)C(C)C", "inhibition": "15.5% (inactive)"}
{"compound": "CC(=O)Nc1cccc(OCC(=O)/C=C2\\N(C)c3ccccc3C2(C)C)c1", "inhibition": "14.8% (inactive)"}
{"compound": "CCOC(=O)c1ccc(N2C(=O)CC(N3CCN(C(=O)c4ccccc4)CC3)C2=O)cc1", "note": "(centres undefined)", "inhibition": "1.01% (inactive)"}
{"compound": "NC(=S)Nc1c(Cl)cccc1Cl", "inhibition": "-2.06% (inactive)"}
{"compound": "CCc1nc2sc(C(=O)O)c(N)c2c2c1CCCC2", "inhibition": "-94.9% (inactive)"}
{"compound": "COc1ccc(-c2cc(C)nc3nc(N)nn23)cc1", "inhibition": "9.96% (inactive)"}
{"compound": "CCOC(=O)CNC(=O)CSc1nc2cccnc2n1CC", "inhibition": "7.72% (inactive)"}
{"compound": "Cc1nc(C)c(-c2nnc(-c3cccc(S(=O)(=O)N(C)C)c3)o2)cc1C(=O)NN", "inhibition": "11.6% (inactive)"}
{"compound": "FC(F)(F)C1CCCN(c2nsc3ccccc23)C1", "note": "(centres undefined)", "inhibition": "2.15% (inactive)"}
{"compound": "Cc1nccc(-c2ccc(-n3c(C)ccc3C)cc2)n1", "inhibition": "6.83% (inactive)"}
